# Results: PubChem BioAssay AID2284191 (EPA ToxCast)
# Active and inactive are the calls of the source. Rule for the calls: active = hit-call score of the fitted dose curve at least 0.9, where 1 is the maximum; inactive = score below 0.9.
# Target: human Serotonin Receptor 5-HT5A Agonism, HTR5A (gene 3361) (UniProt P47898)
# Assay: ERF_FR_GPCR_hHTR5A: Eurofins (ERF) G Protein-Coupled Receptor (GPCR) Radioligand Binding LeadHunter Assay for human Serotonin Receptor 5-HT5A Agonism
# Method: ERF_FR_GPCR_hHTR5A is a biochemical, single-readout assay that uses extracted gene-proteins in a cell-free assay. Measurements were taken 2 hour after chemical dosing in a 96-well plate. See 5-HT5A Human Serotonin GPCR Binding (Agonist Radioligand) Assay, Cerep.ERF_FR_GPCR_hHTR5A is an assay component calculated from the ERF_FR_GPCR_hHTR5A assay. It is designed to measure radioligand binding using a type of binding reporter as detected by scintillation counting with radiometry technology.Data from the assay component ERF_FR_GPCR_hHTR5A was analyzed at the assay endpoint, ERF_FR_GPCR_hHTR5A, in the positive analysis fitting direction relative to DMSO as the negative control and baseline of activity. Using a type of binding reporter, gain-of-signal activity can be used to understand changes in binding as they relate to gene HTR5A. To generalize the intended target to other relatable targets, this assay endpoint is annotated to the gpcr intended target family, where the subfamily is serotonin.
# Human cells are incubated for 120 minutes at 37 C with [3H]LSD ligand (1.5 nM) and serotonin as control inhibitor. Test Sample Requirements: Minimum for 1) Screen: 60 ul of 10 mM stock -OR- 1 mg (pre-weighed) for 10 uM final testing. 2) Dose Response: 90 ul of 10 mM stock -OR- 1 mg (pre-weighed) for a top concentration at 10 uM.
# Sequence of human Serotonin Receptor 5-HT5A Agonism, HTR5A (gene 3361) (P47898 whole entry, looked up): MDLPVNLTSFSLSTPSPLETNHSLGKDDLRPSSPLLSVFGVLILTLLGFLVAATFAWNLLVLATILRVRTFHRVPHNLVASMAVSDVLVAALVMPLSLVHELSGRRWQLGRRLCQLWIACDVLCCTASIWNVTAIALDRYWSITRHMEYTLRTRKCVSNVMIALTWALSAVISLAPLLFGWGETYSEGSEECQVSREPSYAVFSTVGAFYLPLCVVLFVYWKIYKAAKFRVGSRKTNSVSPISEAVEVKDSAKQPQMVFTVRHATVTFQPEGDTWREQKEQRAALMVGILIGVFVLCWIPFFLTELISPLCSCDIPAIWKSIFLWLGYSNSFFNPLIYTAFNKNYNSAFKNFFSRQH
row,Compound,AC50
1,O=C(/C=C/c1ccc(O)cc1)CC(=O)/C=C/c1ccc(O)cc1,1.68 µM (active)
